Experimental data as given in PMC12136788.
Whole data set: some 24,000 sequences, median “enrichment r” near 0.99, cut for the highest 2% near 3.7. The sample as a whole holds a higher share of the highest values than the screen did.

T1: UNK ZnF1-3 (human, UniProt Q9C0B0 31-174)
T1 sequence: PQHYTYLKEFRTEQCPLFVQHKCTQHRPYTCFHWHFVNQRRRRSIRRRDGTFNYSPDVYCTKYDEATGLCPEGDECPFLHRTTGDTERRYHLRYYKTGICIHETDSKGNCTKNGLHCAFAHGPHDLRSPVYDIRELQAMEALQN

B1: chr16:94664741:94664742:+_ENSMUSG00000040785_ENSMUST00000117648|mus_hu|mus_mus_mus_hu_False|8_68 (ssRNA)
RNA: GGGAGUUCUACAGUCCGACGAUCUGGUACUGAUCUUGGUAGCUGAUAUUCAGGAGAAAGGCUGGCCAAAGGUGUGUAUAUGCUGGUGUACUGGGGCAAACCUGGUAACACGUUUAUGUAUGCUGGCCGCUGGGUGAUGAUAUCCAACAGAGGAUUGAGCAUCA
B2: chrX:53596632:53596633:-_ENSG00000086758_ENST00000262854|hu_mus|FALSE|FALSE (ssRNA)
RNA: GGGAGUUCUACAGUCCGACGAUCGGCGUGCUUCUCUGUACUCUCAGCCAUAGCAAGCGCCCGUCCCAGGGCUGCUUUCACUUCAUUCACUAGGGCCACUUGAGCAUCUGUGCCACUCCCCGCAGCAGCCAGACUUGCAAGGAACAACAGAGGAUUGAGCAUCA
B3: chr12:39756943:39756944:-_ENSG00000139116_ENST00000544797|hu_mus|hu_hu_hu_mus_False|18_98 (ssRNA)
RNA: GGGAGUUCUACAGUCCGACGAUCGGUUUGGCUGUUACCCCCGAGGGAAUCCUGCAAGAGUCUUGUCAGCUUAGAGUCUCUGUAAGGGACAUGGGUGGCUCUCUUGCUCUUGUCCCCCAAGGCACUUAUUACAUUCCCAAGAGCCAACAGAGGAUUGAGCAUCA
B4: chr12:96663167:96663168:+_ENSG00000111145_ENST00000228741|hu_mus|FALSE|FALSE (ssRNA)
RNA: GGGAGUUCUACAGUCCGACGAUCUCUGGGUCCACAGGAGAAUCAUGGUAGUUGGAAGAAAAGGAAUCAACAGGCAGACUUACAGUCAUGGGAACAUUUCCAACCAGCGUUUAUAGUUUAAAGGUCGACAGAAGGUCAUCUUGUCAACAGAGGAUUGAGCAUCA
B5: chr7:75932113:75932114:+_ENSG00000106211_ENST00000248553|hu_hu|hu_hu_hu_mus_False|8_48 (ssRNA)
RNA: GGGAGUUCUACAGUCCGACGAUCCUGCGACCACUCAUCGGGCAACCGGGGCACCCCGAAAGCUUGAUCGAAGAGGCGGCUGUGUGCGUACCAGUCGUCCCGGAAUGGUUCCCAGCUCGGGCUCCGCAGCGAGAAGGAGGGCACCAACAGAGGAUUGAGCAUCA
B6: 19974894_19982776_1293_CDS_ENSMUSG00000002428_ENSMUST00000002502|mouse|control|control (ssRNA)
RNA: GGGAGUUCUACAGUCCGACGAUCAAUGUACUGUACAGAAAUUUUUCUUCUCUUAGGGCAGACGCUAGACAGCUGCGACAGAGUACAGCUACUCUUCUCCGGAGUUCCUGAAAUACUGGGUUCUUCACCACACGUGGAUGACUCCAACAGAGGAUUGAGCAUCA

These binders were tested against T1, UNK ZnF1-3 (assay: nsRBNS (natural sequence RNA bind-n-seq); RBNS binding buffer (assumed for nsRBNS): 25 mM Tris pH 7.5, 150 mM KCl, 3 mM MgCl2, 0.01% Triton X-100, 500 ug/ml BSA, 20 U/ml SUPERase-In, 4 C; UNK is unkempt and MSI1 is Musashi-1; names of the RNAs are library labels; protein concentration not given here; high values mean tight binding).

Binder | binding signal [enrichment R]
B1 | 1.06
B2 | 1.52
B3 | 0.694
B4 | 1.6
B5 | 1.04
B6 | 0.756
